# CBFb RUNX1 block = blocks binding between human CBF-beta and RUNX1; AlphaScreen CBFb-His/RUNX1-biotin binding, biochemical; Potency, µM (titrated, usually from 59.8 µM), actives largely listed as inhibitors; 230,000 tested, under 10 active
#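 Room-temperature protein-protein interaction test with 30 nM each of His-tagged CBF-beta and biotinylated RUNX1, 15 min with compound, then 90 min with nickel plus streptavidin beads. Signal read in AlphaScreen mode.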
# JMJD2E inh = inhibitors of human JMJD2E histone demethylase; B2RXH2; JMJD2E catalytic domain, FDH-coupled NADH fluorescence (FDH is formaldehyde dehydrogenase); Potency, µM (highest dose often 57.1 µM), most hits filed as inhibitors; hit rate 1.6% among 230,000; AID 2147; active = well fitted inhibition curve with a large enough effect, not every such curve was filed as active; inconclusive = small, poorly fitted or top-dose-only effect, or another doubt; inactive = no such curve, though single readings can be large or run the other way; note: nearly all actives have a fitted effect of over 50% in size
# Target sequence (B2RXH2 1-337 limits assumed): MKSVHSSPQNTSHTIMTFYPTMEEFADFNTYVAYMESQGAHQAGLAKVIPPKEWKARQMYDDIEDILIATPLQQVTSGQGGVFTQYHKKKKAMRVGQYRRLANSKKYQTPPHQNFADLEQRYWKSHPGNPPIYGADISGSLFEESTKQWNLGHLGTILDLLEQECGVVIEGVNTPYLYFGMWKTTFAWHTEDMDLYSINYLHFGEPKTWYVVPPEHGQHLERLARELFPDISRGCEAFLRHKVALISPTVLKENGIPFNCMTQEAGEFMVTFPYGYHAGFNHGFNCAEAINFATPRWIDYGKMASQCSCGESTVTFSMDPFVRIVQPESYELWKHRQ
# Lamin A splicing = changes lamin A minigene splicing in HeLa cells. HeLa LMNA splicing GFP/RFP minigene ratio, 48 h. Potency, µM (titrated, usually from 46.1 µM), actives largely listed as inhibitors. hit rate 0.01% among 200,000. AID 1487; active = well fitted inhibition curve with a large enough effect in the signal ratio, with a control signal flat, not every such curve was filed as active; inconclusive = small, poorly fitted or top-dose-only effect, or effect the other way, or a change in a side signal; the % refers to the signal ratio
#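 Read-out is the ratio of GFP to DsRed2 object intensity, acquired by 488 nm laser-scanning cytometry on HeLa lamin A-EGFP minigene reporter cells. Compound incubation 48 hrs at 37 °C in Opti-MEM with 2% FBS; DMSO 0.5% final.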
# Tau fibril FP = inhibitors of human tau fibril formation; P10636; K18 P301L tau heparin fibrillization, Alexa594 FP, 6 h; Potency, µM (series often up to 57.7 µM), hits mostly inhibitors; hit rate 0.39% among 280,000; note: nearly all actives have a fitted effect of over 55% in size
# Target sequence (P10636 561-689 P618L limits assumed): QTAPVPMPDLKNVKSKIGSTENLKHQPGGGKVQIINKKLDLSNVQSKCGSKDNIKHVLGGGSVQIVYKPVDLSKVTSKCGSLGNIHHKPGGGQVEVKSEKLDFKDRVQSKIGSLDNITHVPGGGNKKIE
#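 Human K18 P301L fragment (15 uM unlabeled plus 0.24 uM Alexa 594-labeled) in 100 mM sodium acetate pH 7 with compound, aggregation induced by 20 uM heparin for 6 hr at 37 C. ThT (30 uM) added for 1 hr, then Alexa 594 FP read.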
# Tau fluor cs = counter-screen for tau fibril formation inhibitors | Potency, µM (doses to about 57.7 µM) | tau K18 P301L Alexa594 fluorescence, heparin fibrillization | hit rate 0.93% among 280,000; note: nearly all actives have a fitted effect of over 55% in size
#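 Human K18 P301L tau (15 uM unlabeled plus 0.24 uM Alexa 594-labeled, final) in 100 mM sodium acetate pH 7 was mixed with compound and 20 uM heparin and incubated 6 hr at 37 C.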
# Tau fibril ThT = inhibitors of human tau fibril formation, thioflavin T binding; AID 1460; hit rate 2.1% among 270,000; Potency, µM (series often up to 57.4 µM), usual class: inhibitors; recombinant tau K18 P301L, heparin-induced fibrillization, ThT fluorescence; P10636; note: nearly all actives have a fitted effect of over 55% in size
#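 Fibril formation assay: tau K18 P301L at 15 uM with trace Alexa 594 label, heparin inducer 20 uM, pH 7 sodium acetate buffer, 37 C for 6 hr; endpoint ThT signal.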
# A number is an active result; . = inactive; ? = inconclusive; / = no result shown; [ ] = another dose, or the depositor's remark. Most compounds without a hit are left out; they make up all but 3.2% or so of the library. Unless noted, calls come from the whole dose curve; as a rule, active = well fitted curve in the direction sought with a large enough effect; inconclusive = small, poorly fitted or top-dose-only effect, or another doubt; inactive = no such curve, though single readings can be large; an effect the other way counts as inactive or inconclusive.
SMILES,CBFb RUNX1 block,JMJD2E inh,Lamin A splicing,Tau fibril FP,Tau fluor cs,Tau fibril ThT
COc1ccc(C(CC(=O)O)NC(=O)c2cc3ccccc3oc2=O)cc1OC (stereo unspecified),/,/,/,.,.,.
CCOC(=O)c1c(C)oc2ncnc(N3CCN(c4ccccc4F)CC3)c12,/,/,.,.,.,.
CC1=C(C(=O)OCC2CCCCC2)C(c2ccc(Cl)cc2Cl)CC(=O)N1 (stereo unspecified),/,/,/,.,.,.
CN1/C(=C/C2CC(=O)N(c3cccc4ccccc34)C2=O)C(C)(C)c2ccccc21 (stereo unspecified),.,.,.,.,.,?
Cc1ccc(-n2nnnc2SCC(=O)NCCc2ccccc2)cc1C,/,/,/,.,.,.
COc1ccccc1-c1cc(C(=O)Nc2cc(Cl)ccc2O)no1,/,/,/,.,7.9µM[quencher],.
CCCSc1nnc2c(n1)OC(CC)N(C(C)=O)c1ccccc1-2 (stereo unspecified),/,/,/,.,.,.
CC1CC=CC2C1C(=O)N(Cc1ccccc1)C2c1ccc(Br)cc1F (stereo unspecified),.,/,/,/,/,/
O=C1CC(c2ccco2)CC(O)=C1C=NCC1NCCc2ccccc21 (stereo unspecified),.,20µM,.,.,.,?
C[C@H]1c2cccc(O)c2C(O)=C2C(=O)[C@]3(O)C(O)=C(C(N)=O)C(=O)C(N(C)C)[C@@H]3[C@@H](O)C21 (stereo partly specified),.,?,?,.,.,?
CCOc1ccccc1NS(=O)(=O)c1ccc2[nH]c3c(c2c1)CCCCC3,/,/,.,.,?,.
CCc1cccc(NC(=O)CCc2c(C)nc3c(c2C)c(=O)n(C)c(=O)n3C)c1,/,/,/,.,.,.
O=C(CCCN1C(=O)/C(=C/c2ccco2)SC1=S)Nc1cccc(C(=O)O)c1,/,?,/,.,.,16µM
CC(=O)Oc1cc(-c2coc3cc(OC(C)=O)c(OC(C)=O)c(OC(C)=O)c3c2=O)cc(OC(C)=O)c1OC(C)=O,/,3.16µM,/,8.91µM,?,3.55µM
Oc1nc(Nc2ccc(F)cc2)sc1/C=C1\C=Nc2ccccc21,.,.,/,.,7.08µM[quencher],4.47µM
COc1ccc(/C=N/OCC(=O)N=Nc2c(O)[nH]c3ccc(Br)cc23)cc1,.,.,/,?,?,5µM
S=c1[nH]c2cc3ccccc3cc2[nH]1,.,?,/,.,.,?
O=C(CSc1nnc(-c2ccc(Cl)cc2)o1)N1CCc2ccccc21,/,/,/,.,.,.
CC(C)CN1C(=O)c2ccc(NC(=O)c3cccs3)cc2C1=O,.,?,.,?,?,.
O=C(NCCSc1c[nH]c2ccccc12)c1ccc(Cl)cc1,/,/,/,.,20µM[quencher],?
O=C(/C=C/c1ccc([N+](=O)[O-])cc1)Nc1ncc([N+](=O)[O-])s1,.,.,?,.,?,3.55µM
CCOC(=O)CN1C(=O)S/C(=C/c2ccc(N3CCCCC3)o2)C1=O,.,.,.,.,.,?
Cn1c2c(c(=O)[nH]c1=O)C(c1ccc(O)cc1)C1=C(N2)c2ccccc2C1=O (stereo unspecified),.,.,?,.,?,22µM
CCOC(=O)C1=C(CSc2nc3c(cc2C#N)CN(C)CC3)OC(N)=C(C#N)C1c1ccccc1 (stereo unspecified),.,?,.,.,?,28µM
Cc1ccc2c(c1)nc(SCC(O)c1ccc(Br)cc1)n2C (stereo unspecified),/,/,/,.,.,?
Cc1cccc2sc(N(Cc3cccnc3)C(=O)c3cccs3)nc12,/,/,?,.,.,?
Oc1cc2c(cc1C(c1ccc(Br)cc1)N1CCCC1)OCO2 (stereo unspecified),.,?,/,.,?,22.4µM
Oc1cccc(/C=N/NC(=S)NCCN2CCOCC2)c1O,/,25µM,?,.,.,.
CCN(CC)c1ccc(NC2=C(Cl)C(=O)c3ccccc3C2=O)cc1,.,7.1µM,?,5µM,2.2µM[quencher],2.8µM
Oc1ccc(N=Nc2n[nH]c(-c3ccccc3)n2)cc1,.,.,?,.,.,2.51µM

# Screening data deposited in PubChem BioAssay by National Center for Advancing Translational Sciences (NCATS).
